# Inconclusive results are not listed. Active and inactive are the calls of the source. The calls were made as follows, unless noted: active = hit-call score of the fitted dose curve at least 0.9, where 1 is the maximum; inactive = score below 0.9.
# Experiments:
# [1] = CCTE_Shafer_MEA_dev_LDH: CCTE's Lactate Dehydrogenase Assay for Cytotoxicity in the Neural Network Formation Assay, Shafer Lab (AID 2284068; active = hit-call score of the fitted dose curve at least 0.9, where 1 is the maximum;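 also: exposure for twelve days from plating with re-dosing on DIV 5 and 9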)
# In short: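 Primary rat cortical neurons were plated on PEI/laminin MEA plates and exposed from day 0 for twelve days, with compound renewed at DIV 5 and 9. Cytotoxicity was determined by spectrophotometric LDH assay relative to DMSO.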
# [2] = CCTE_Shafer_MEA_dev_AB: CCTE's Alamar Blue Assay for Cytotoxicity in the Neural Network Formation Assay, Shafer Lab (AID 2284083; active = hit-call score of the fitted dose curve at least 0.9, where 1 is the maximum;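 also: twelve days of exposure from plating with re-dosing on DIV 5 and 9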)
# In short: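 Primary rat cortical neurons on PEI-coated 48-well MEA plates, 1.5 x 10^5 cells/well in laminin drop; compound exposure from day 0 of plating for twelve days, renewed at medium changes on DIV 5 and 9. Viability read as resazurin reduction by fluorescence, relative to DMSO.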
# [3] = CCTE_Mundy_HCI_Cortical_Synap_Neur_Matur_BPCount: CCTE's Synaptogenesis and Neurite Maturation Assay in rat cortical cells for Branch Point Count, Mundy Lab (AID 2284211)
# In short: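 HCI read-out of branch points from MAP2/synaptophysin/Hoechst immunofluorescence; rat cortical cultures, AraC DIV 5, dosing DIV 7, fixed DIV 12; fit in positive direction vs DMSO baseline.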
# [4] = CCTE_Mundy_HCI_Cortical_NOG_NeuriteCount: CCTE's Neurite Outgrowth Assay in rat cortical cells for Neurite Count, Mundy Lab (AID 2284212);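 also: cells fixed about two days after chemical exposure began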
# In short: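 Rat cortical primary cells; compound added 2 h post-plating, 1/10 dilution of working solution. Anti-betaIII-tubulin/AF488 ICC; ArrayScan neurite count vs DMSO.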
# [5] = CCTE_Mundy_HCI_Cortical_Synap_Neur_Matur_NeuriteCount: CCTE's Synaptogenesis and Neurite Maturation Assay in rat cortical cells for Neurite Count, Mundy Lab (AID 2284222);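 also: exposure from day 7 to day 12 in vitro with readout at day 12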
# In short: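 Rat primary cortical cells; AraC added at DIV 5, chemicals dosed with media change at DIV 7 through DIV 12. MAP2/synaptophysin/Hoechst immunostaining, high-content imaging of neurite number; fitted relative to DMSO.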
# [6] = TAMU_PeakParms_SingleDonor1434_QT: Texas A&M University (TAMU) 1.5-hr Human Induced Pluripotent Stem Cell (iPSC)-derived Cardiomyocytes Calcium (Ca+2) Flux Assay for Cardiotoxicity: QT (decay-rise ratio) (AID 2284235; active = hit-call score of the fitted dose curve at least 0.9, where 1 is the maximum)
# In short: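 Decay/rise ratio of calcium-flux fluorescence scored after 90 min exposure (37C) of donor 1434 iPSC cardiomyocytes to 0.2–100 uM (0.5% DMSO). Beat-cessation and severe-notch points removed; POD is EC05, a 5% rise over DMSO.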
# [7] = CCTE_Mundy_HCI_Cortical_NOG_BPCount: CCTE's Neurite Outgrowth Assay in rat cortical cells for Branch Point Count, Mundy Lab (AID 2284237);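 also: branch points counted about two days after chemical exposure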
# In short: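 Measured 50.33 h after dosing, this morphology endpoint uses rat primary cortical cultures labelled for betaIII-tubulin. Branch points are quantified by high-content imaging, with DMSO as negative control and baseline.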
# [8] = molecular target: human CYP19A1, CYP19A1 (gene 1588) (UniProt P11511); assay: NVS_ADME_hCYP19A1: NovaScreen (NVS) CYP450-related Enzyme Activity (ADME) Assay for human CYP19A1 (AID 2283098; active = hit-call score of the fitted dose curve at least 0.9, where 1 is the maximum)
# In short: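 Compounds were first screened at 10 uM in duplicate against purified enzyme, with a fluorogenic substrate and fluorescence intensity detection after 0.5 h. Inhibition appears as reduced signal against acetonitrile control.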
# [9] = molecular target: human CYP2D6, CYP2D6 (gene 1565) (UniProt P10635); assay: NVS_ADME_hCYP2D6: NovaScreen (NVS) CYP450-related Enzyme Activity (ADME) Assay for human CYP2D6 (AID 2283107; active = hit-call score of the fitted dose curve at least 0.9, where 1 is the maximum)
# In short: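 Biochemical fluorescence assay, insect-cell-derived enzyme. Read at 1 h; inhibition taken from loss of signal against acetonitrile. Screened at 10 uM in duplicate, with concentration series for actives.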
# [10] = tested on: rat CYP2C6, gene 293989; assay: NVS_ADME_rCYP2C6: NovaScreen (NVS) CYP450-related Enzyme Activity (ADME) Assay for rat CYP2C6 (AID 2283120; active = hit-call score of the fitted dose curve at least 0.9, where 1 is the maximum)
# In short: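 Compounds first tested in duplicate at 10 uM, hits (e.g. 30% inhibition) re-run in singleton dose series to a 20 uM top concentration. Enzyme activity of recombinant rat CYP2C6 measured via fluorescent substrate turnover after 1 h; acetonitrile baseline.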
# [11] = tested on: rat CYP3A1, gene 25642; assay: NVS_ADME_rCYP3A1: NovaScreen (NVS) CYP450-related Enzyme Activity (ADME) Assay for rat CYP3A1 (AID 2283126; active = hit-call score of the fitted dose curve at least 0.9, where 1 is the maximum)
# In short: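 Compounds went first at 10 uM duplicate, then to series with 20 uM maximum. Fluorescence from substrate turnover by the recombinant enzyme was measured 0.5 h post-dosing, inhibition scored against acetonitrile vehicle.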
# [12] = molecular target: human Norepinephrine Transporter (NET), SLC6A2 (gene 6530) (UniProt P23975); assay: NVS_TR_hNET: NovaScreen (NVS) Transporter Assay for human Norepinephrine Transporter (NET) (AID 2283377; active = hit-call score of the fitted dose curve at least 0.9, where 1 is the maximum;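 also: cell-free membrane protein extracted from CHO cells expressing human NET; displacement of radioligand from human NET seen as loss of scintillation signal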)
# In short: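 In this cell-free binding screen, chemicals at 25 uM (duplicate) compete with a radioligand for CHO-derived human NET over 1 hour, with filter-based radiodetection.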
# [13] = UKN5_HCS_SBAD2_cell_viability: Viability Assessment in the University of Konstanz (UKN) Leist Lab Neurite Outgrowth Assay in human iPSC-derived immature Dorsal Root Ganglia Neurons (UKN5) (AID 2284056)
# In short: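 iPSC-derived immature peripheral neurons (SBAD2) seeded on Matrigel with CHIR99021, SU5402 and DAPT, dosed 1 h later for 24 h. Viability from Hoechst H-33342 and calcein-AM live staining, high-content imaging; bidirectional fit versus DMSO.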
# [14] = UKN5_HCS_SBAD2_neurite_outgrowth: University of Konstanz (UKN) Leist Lab Neurite Outgrowth Assay in human iPSC-derived immature Dorsal Root Ganglia Neurons (UKN5) (AID 2284070); conditions: actives raise or lower the signal
# In short: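 Thaw, seed on Matrigel (100.000 cells/cm2), dose 1 h later; at 23 h live-stain with H-33342 and calcein-AM for 60 min; image at 24 h. Neurite area fitted bidirectionally vs DMSO.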
# [15] = UKN2_HCS_IMR90_neural_migration: University of Konstanz (UKN) Leist Lab Neural Crest Cell Migration Assay in human induced IMR90 Pluripotent Stem Cells (UKN2) (AID 2284204); conditions: actives raise or lower the signal
# In short: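 Using a 96-well stopper format with PLO/laminin/fibronectin coating, neural crest cells from iPSC migrate in cytokine-supplemented N2-S medium; after 24 h, chemicals are applied for a further 24 h, then cells are imaged after dye staining.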
# [16] = IUF_NPC1b_proliferation_BrdU_72hr: Leibniz Research Institute for Environmental Medicine (IUF) 72-hour Neural Progenitor Cell Bromodeoxyuridine (BrdU) Proliferation Assay (NPC1b) (AID 2284207)
# In short: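 Neural progenitor spheres of human fetal origin are treated for three days; BrdU added for the last 16 h is quantified by luminescence ELISA, with DMSO as baseline and EGF/FGF omission as positive control.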
# [17] = CCTE_Mundy_HCI_hNP1_Pro_ResponderAvgInten: CCTE's Proliferation Assay in human neuroprogenitor cells, Mundy Lab (AID 2284224; active = hit-call score of the fitted dose curve at least 0.9, where 1 is the maximum;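 also: human neural progenitor cells hNP1 derived from WA09 embryonic stem cells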)
# In short: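 Human neuroprogenitors (hNP1, WA09 lineage) receive test chemical after 40 to 44 hours of attachment. A four-hour BrdU pulse begins twenty hours later, followed by fixation and high content imaging; signal is referenced to DMSO controls.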
# [18] = UKN2_HCS_IMR90_cell_viability: Viability Assessment in the University of Konstanz (UKN) Leist Lab Neural Crest Cell Migration Assay in human induced IMR90 Pluripotent Stem Cells (UKN2) (AID 2284233);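 also: viability of neural crest cells differentiated from IMR90 iPSC measured by calcein-AM fluorescence imaging; cells exposed to compound for 24 h after a 24 h migration phase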
# In short: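 cMINC format, iPSC-derived neural crest (IMR90); 24 h migration (EGF/FGF, N2-S), then 24 h toxicant. Calcein-AM/H-33342 stain 30 min; fluorescence intensity by HCS; DMSO-normalised, bidirectional fitting.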
# [19] = CCTE_Mundy_HCI_hNP1_Casp3_7: CCTE's Caspase-Glo 3/7 Assay in human neuroprogenitor cells for Apoptosis, Mundy Lab (AID 2284240)
# In short: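 Neuroepithelial-lineage stem cells from WA09 embryonic cells were treated with chemicals after 40–44 h of culture. Twenty-four hours later, caspase-3/7 activation was detected luminescently after a 30 min room-temperature reagent step, with DMSO as baseline.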
# [20] = tested on: TTR (gene 7276); assay: CCTE_GLTED_hTTR_0.125uM: CCTE's human Transthyretin (hTTR) Inhibition Assay, with 0.125uM TTR, Great Lakes Toxicology and Ecology Division (GLTED) Lab (AID 2284431);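 also: hits lower the fluorescence signal relative to DMSO baseline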
# In short: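 Activity is defined as decreased ANSA fluorescence (ex 380, em 475) from human transthyretin, 0.125uM, following 2-hour chemical exposure in a cell-free setup, with DMSO as baseline.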
# Sequence of human CYP19A1, CYP19A1 (gene 1588) (P11511 whole entry, looked up): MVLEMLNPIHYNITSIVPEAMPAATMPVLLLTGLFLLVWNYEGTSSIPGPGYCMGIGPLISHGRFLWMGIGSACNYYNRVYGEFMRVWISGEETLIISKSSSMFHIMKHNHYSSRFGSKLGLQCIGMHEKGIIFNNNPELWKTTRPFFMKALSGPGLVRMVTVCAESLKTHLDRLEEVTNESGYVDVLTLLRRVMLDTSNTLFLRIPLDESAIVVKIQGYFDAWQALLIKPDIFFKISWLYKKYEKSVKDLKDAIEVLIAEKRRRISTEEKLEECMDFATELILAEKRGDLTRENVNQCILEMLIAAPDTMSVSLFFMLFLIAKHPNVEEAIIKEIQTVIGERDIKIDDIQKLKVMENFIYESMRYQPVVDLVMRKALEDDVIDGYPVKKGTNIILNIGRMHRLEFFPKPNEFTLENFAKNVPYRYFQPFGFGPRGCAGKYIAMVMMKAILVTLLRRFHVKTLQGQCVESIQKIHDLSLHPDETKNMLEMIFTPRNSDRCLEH
# Sequence of human Norepinephrine Transporter (NET), SLC6A2 (gene 6530) (P23975 whole entry, looked up): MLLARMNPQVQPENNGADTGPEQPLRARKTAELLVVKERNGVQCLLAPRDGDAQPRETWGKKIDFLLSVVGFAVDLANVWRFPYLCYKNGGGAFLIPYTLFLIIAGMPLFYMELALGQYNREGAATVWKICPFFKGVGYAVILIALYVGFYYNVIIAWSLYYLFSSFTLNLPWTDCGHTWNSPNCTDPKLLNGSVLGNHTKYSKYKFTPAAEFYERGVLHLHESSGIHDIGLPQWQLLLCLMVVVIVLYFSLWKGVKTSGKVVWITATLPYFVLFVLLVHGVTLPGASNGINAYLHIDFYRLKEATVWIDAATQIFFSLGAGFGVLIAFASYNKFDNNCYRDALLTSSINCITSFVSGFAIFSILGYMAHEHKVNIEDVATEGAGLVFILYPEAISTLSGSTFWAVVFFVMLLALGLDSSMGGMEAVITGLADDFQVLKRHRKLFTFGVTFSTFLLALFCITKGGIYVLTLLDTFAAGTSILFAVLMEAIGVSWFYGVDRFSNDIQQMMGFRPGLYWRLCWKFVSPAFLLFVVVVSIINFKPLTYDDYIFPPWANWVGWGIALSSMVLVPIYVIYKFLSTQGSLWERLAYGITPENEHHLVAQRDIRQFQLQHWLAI
# Sequence of human CYP2D6, CYP2D6 (gene 1565) (P10635 whole entry, looked up): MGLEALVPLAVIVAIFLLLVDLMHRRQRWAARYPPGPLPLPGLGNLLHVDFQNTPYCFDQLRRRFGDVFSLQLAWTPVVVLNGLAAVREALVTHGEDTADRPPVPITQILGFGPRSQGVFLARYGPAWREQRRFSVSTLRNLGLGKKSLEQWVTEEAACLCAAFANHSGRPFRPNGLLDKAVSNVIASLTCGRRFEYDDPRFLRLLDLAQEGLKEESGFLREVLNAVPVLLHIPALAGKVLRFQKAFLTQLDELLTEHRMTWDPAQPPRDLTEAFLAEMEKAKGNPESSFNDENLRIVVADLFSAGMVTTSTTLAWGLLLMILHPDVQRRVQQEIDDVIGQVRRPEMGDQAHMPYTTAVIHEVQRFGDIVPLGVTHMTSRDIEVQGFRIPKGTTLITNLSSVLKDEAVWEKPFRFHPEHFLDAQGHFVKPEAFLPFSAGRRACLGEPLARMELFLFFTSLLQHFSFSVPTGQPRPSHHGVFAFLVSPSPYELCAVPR
compound,measurement,setting,value
Cc1ccc(OP(=O)(Oc2ccc(C)cc2)Oc2ccc(C)cc2)cc1 (tested in a mixture with another compound),outcome,[1],inactive
same,outcome,[2],inactive
same,outcome,[3],inactive
same,AC50,[4],20.6 µM (active)
same,outcome,[5],inactive
same,outcome,[6],inactive
same,AC50,[7],20.2 µM (active)
CC1(C)[C@H](C(=O)O[C@H](C#N)c2cccc(Oc3ccccc3)c2)[C@@H]1C=C(Br)Br,outcome,[8],inactive
same,AC50,[9],2.27 µM (active)
same,outcome,[10],inactive
same,outcome,[11],inactive
same,AC50,[12],32.8 µM (active)
same,AC50,[13],115 µM (active)
same,AC50,[14],111 µM (active)
same,outcome,[15],inactive
same,outcome,[16],inactive
same,outcome,[17],inactive
same,outcome,[18],inactive
same,outcome,[19],inactive
CCOC(=O)COc1ccc(Cl)cc1Cl,AC50,[20],19.4 µM (active)

# Reference: PubChem BioAssay (EPA / NIEHS)
